# D3 ag: activates the human D3 dopamine receptor; P35462; D3R DiscoveRx beta-arrestin cells, luminescence, 90 min; max activation, %; 410,000 tested, 0.58% active; AID 652048; in the data active = max activation above about 30%
# Target sequence (P35462 whole entry, looked up): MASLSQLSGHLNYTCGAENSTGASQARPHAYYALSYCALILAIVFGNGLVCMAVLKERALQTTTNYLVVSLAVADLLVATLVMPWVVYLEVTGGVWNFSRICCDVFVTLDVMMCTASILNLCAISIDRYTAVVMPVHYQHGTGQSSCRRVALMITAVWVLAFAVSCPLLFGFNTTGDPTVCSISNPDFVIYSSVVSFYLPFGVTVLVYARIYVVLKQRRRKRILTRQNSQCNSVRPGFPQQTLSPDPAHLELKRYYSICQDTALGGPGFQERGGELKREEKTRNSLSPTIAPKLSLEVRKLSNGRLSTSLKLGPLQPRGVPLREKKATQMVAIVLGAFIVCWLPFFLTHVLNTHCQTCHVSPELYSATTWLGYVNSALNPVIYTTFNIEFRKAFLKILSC
#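 Agonist mode: compounds and dopamine controls were applied to plated cells for 90 min at 37 degrees C after an overnight attachment at 1500 cells/well. Luminescent read-out followed 30 - 60 minutes at room temperature with DiscoveRx detection reagent.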
# SW480 rerep: induces DNA re-replication in SW480 colon adenocarcinoma cells | SW480 DNA re-replication, Hoechst DNA content imaging, 48 h | Potency, µM (top dose mostly 46.1 µM), usual class: activators | 340,000 tested, 1.8% active; also: nearly all actives have a fitted effect of over 55% in size
#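 Cells (250 per well) received 23 nL compound or DMSO by pin tool and were kept 48 hr at 37 C, 5% CO2. Nuclei were then stained with Hoechst for 40 min and scanned for DNA content.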
# MCF10A rereplic: induces DNA re-replication in MCF 10a normal breast cells | Potency, µM (highest dose often 46.1 µM), actives largely listed as activators | MCF 10A DNA re-replication, Hoechst nuclear intensity, 48 h | 350,000 tested, 2.9% active | AID 624296; also: nearly all actives have a fitted effect of over 50% in size
# D3 antag: blocks the human D3 dopamine receptor; max response, negative = inhibition, %; AID 652054; P35462; 360,000 tested, 2.5% active; D3R cells, DiscoveRx beta-arrestin luminescence, antagonist mode; active compounds read low; in the data active = max response below about -50%; inconclusive = no clear call, values can overlap the other calls
#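 Cells expressing the human receptor were seeded at 1500 cells/well, incubated overnight at 37 degrees C in 5% CO2, then exposed to library compounds with dopamine controls for 90 minutes at 37 degrees C before luminescent detection.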
# KB-3-1 tox: KB-3-1 parental cell cytotoxicity | KB-3-1 viability, CellTiter-Glo ATP luminescence, 72 h | Potency, µM (highest dose often 46.1 µM), hits mostly cytotoxic | 400,000 tested, 1.4% active; also: nearly all actives have a fitted effect of over 60% in size
#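 72 h, 37 °C compound treatment of KB-3-1 parental cells; CellTiter-Glo added, 10 min, luminescence read. Data corrected against DMSO-only plates and normalized before curve fitting.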
# KB-V1 cytotox: kills drug-selected multidrug resistant KB-V1 cells; AID 1347076; Potency, µM (titrated, usually from 46.1 µM), most hits filed as cytotoxic; KB-V1 MDR cells viability, CellTiter-Glo, 72 h; 400,000 tested, 3.4% active; also: nearly all actives have a fitted effect of over 60% in size
#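 Cells of the MDR subline KB-V1 are plated, dosed with compound at multiple concentrations, and incubated 72 h at 37 degrees C; CellTiter-Glo is then added and luminescence read after 10 min.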
# Hits are given with their value; . = inactive; ? = inconclusive; / = no result shown; [ ] = another dose, or the depositor's remark. Only some compounds are listed: those with a hit (about 8.9% of all), similar ones and a draw of the others. Unless noted, calls follow the shape of the dose curve; as a rule, active = well fitted curve in the direction sought with a large enough effect; inconclusive = small, poorly fitted or top-dose-only effect, or another doubt; inactive = no such curve, though single readings can be large; an effect the other way counts as inactive or inconclusive.
SMILES,D3 ag,SW480 rerep,MCF10A rereplic,D3 antag,KB-3-1 tox,KB-V1 cytotox
CCCSc1cc(NCCOC(C)=O)c([N+](=O)[O-])c2nonc12,.,.,.,.,.,.
Cc1nc([N+](=O)[O-])c(Br)n1CC(=O)c1ccc(Cl)cc1,.,?,14.6µM,.,18.4µM,?
Cc1ccc(C(=O)/C=C/c2ccccc2)o1,.,.,?,?,?,?
Cc1ccc(S(=O)(=O)N(C)c2ccc(C(=O)NCC(c3ccccc3)N3CCCC3)cc2)cc1 (stereo not drawn),.,/,/,-64,.,.
O=C(Cn1nc(C(F)(F)F)c2c1CCC2)N1CCN(c2ccccc2)CC1,.,.,?,.,.,16µM
CCCS(=O)(=O)NC(=O)C1(C)CCN(C(=O)COc2ccc(Cl)cc2Cl)C1 (stereo not drawn),76,/,/,.,.,.
CN1CCN(c2ncc3c(n2)CCN(Cc2cc(Br)cs2)C3)CC1,.,/,/,/,.,.
CCCCN1C(=O)C(O)(CC(=O)c2ccc(CC)cc2)c2cc(Br)ccc21 (stereo not drawn),.,/,/,/,/,/
CC(C)[C@@H]1Cc2[nH]c(=S)[nH]c(=O)c2[C@H](C)O1,.,/,/,.,8.2µM,5.8µM
Cc1c(C(=O)NCc2ccccc2Br)oc2c1-c1[nH]ncc1CC2,.,/,/,/,/,/
Cc1cccc(/C=C(\C#N)c2nc3ccccc3c(=O)[nH]2)c1,34,/,/,/,.,.
Cc1[nH]c2ccc(C(=O)NC3CCC(C)CC3)cc2c1C (stereo not drawn),.,.,.,.,.,.
CCC(C)NC(=O)c1sc2nc3n(c(=O)c2c1C)CCC3 (stereo not drawn),.,/,/,/,.,.
COc1ccc(-c2cc(C(=O)Nc3cc(C(F)(F)F)ccc3Cl)no2)cc1,.,/,/,/,.,.
O=C(O)c1cccc(NC2=C(Cl)C(=O)c3ccccc3C2=O)c1,.,?,?,-90,?,?
COC(=O)C(NC(=O)CC(C)C)(Nc1nc2c(s1)CCCC2)C(F)(F)F (stereo not drawn),.,/,/,/,.,.
COc1ccc(C(C(=O)NC(C)(C)C)N(C(=O)CCC(=O)Nc2cc(C)on2)c2ccc(C)c(C)c2)cc1 (stereo not drawn),.,.,.,.,.,?
CCOC(=O)c1c(NC(=O)C2c3ccccc3Oc3ccccc32)sc(C(C)=O)c1C,.,.,.,.,.,?
O=C(Nc1ccc(S(=O)(=O)N2CCN(Cc3ccccc3)CC2)cc1)c1cnccn1,.,.,.,.,10.3µM,2.31µM
CCC(C)NCCCCOc1ccc(C)cc1[N+](=O)[O-] (stereo not drawn),.,.,.,-93,.,?
COC(=O)c1sc2nc3c(c(-c4cccs4)c2c1N)CCCC3,.,18.4µM,9.2µM,.,.,?
CNc1cncc(-c2ccc(O)cc2)n1,.,/,/,.,.,.
COc1ccc(NC(=O)CC2C(=O)N(c3ccc(F)cc3)C(=O)N2Cc2cccnc2)cc1 (stereo not drawn),.,/,/,/,/,/
COc1ccc(C(=O)NC(C(=O)N2CCc3ccccc32)C(C)C)cc1 (stereo not drawn),.,.,.,.,.,8.2µM
CCOC(=O)c1c(NC(=O)c2nc(SC(C)C)ncc2Cl)sc2c1CCCC2,.,/,/,/,.,.
SMILES,D3 ag,SW480 rerep,MCF10A rereplic,D3 antag,KB-3-1 tox,KB-V1 cytotox
Cc1ccccc1NS(=O)(=O)c1cc(C(=O)N2CCCC2)ccc1C,.,.,.,.,.,.
COc1ccccc1CNC(=O)CN1C(=O)NC2(CCCC2)C1=O,.,.,.,.,.,.
COc1ccc(N=C2NC(=O)/C(=C/c3ccco3)S2)cc1,.,7.3µM,?,.,.,.
O=[N+]([O-])c1ccc(N2CCNCC2)cc1Sc1nc2ccccc2[nH]1,.,16µM,.,-66,?,.
O=C(c1ccccc1Cl)N1CCCCC1CCN1CCOCC1 (stereo not drawn),.,/,/,/,/,/
CCOC(=O)c1nnn(-c2nonc2N)c1CN1CCc2ccccc2C1,.,.,.,?,.,?
Cc1c(C(=O)OC(C)C)sc(NC(=O)C2CCCO2)c1C(=O)OC(C)C (stereo not drawn),.,.,13µM,.,.,?
CCOC(=O)Cc1c(C)nc2c(-c3ccc(OC)c(OC)c3)c(C)nn2c1C,.,/,/,/,.,?
CC1(C(=O)NS(=O)(=O)c2ccccc2OC(F)(F)F)CCN1C(=O)c1ccco1 (stereo not drawn),.,/,/,-60,.,.
OCCC1CN(Cc2cnn(-c3ccccc3Cl)c2)CCN1Cc1ccsc1 (stereo not drawn),.,.,.,-67.7,.,?
O=C(CSc1nc2ccc(Cl)cc2[nH]1)NCCc1ccccc1,.,.,?,.,.,16.4µM
Cc1cc(Cl)cc(C)c1OCCCCN1CCOCC1,.,.,?,-57.5,.,?
Cc1ccc(-c2nc(CS(=O)(=O)CC(=O)N3CCCCCC3)c(C)o2)cc1,.,.,.,.,.,.
COc1ccc(Cl)cc1NC(=O)CSc1nccn1Cc1ccco1,.,/,/,/,/,/
CCOc1ccc(S(=O)(=O)Nc2cccc(C(=O)NCC(c3ccco3)N(C)C)c2)cc1 (stereo not drawn),.,.,.,-56,.,?
COc1cc(C(=O)N/C(=C\c2cn(S(=O)(=O)N(C)C)c3ccccc23)C(=O)N2CCCC2)cc(OC)c1OC,.,.,.,.,?,.
CC(NC(=O)COc1ccccc1-c1ccccc1)c1ccccc1 (stereo not drawn),.,.,4.61µM,.,.,.
CCCN1Cc2cccc(C(=O)Nc3cc(C)cc(C)c3)c2C1=O,.,/,/,/,.,.
CCCOCc1ccc(O)c2ncccc12,.,5.8µM,.,-71.3,?,?
CC(C)CC(=O)Nc1nc2c(s1)CC(C(C)(C)C)CC2 (stereo not drawn),.,/,/,/,.,.
CCOC(=O)N1CCN(C(=O)CSCC(=O)Nc2nc(-c3ccc(-c4ccccc4)cc3)cs2)CC1,56,.,.,.,?,.
CN(C)c1nc(-c2ccccn2)nnc1-c1ccccc1,.,?,.,.,?,?
Cc1ccc(C(=O)c2cn(Cc3c(F)cccc3Cl)c3nc(C)ccc3c2=O)cc1,.,/,/,/,.,.
O=C(c1ccccc1)c1cccn1CC(=O)N1CCCCCC1,.,.,.,.,.,.
COc1cc(NC(=O)CN2C(=O)c3ccccc3Sc3ccc(C(=O)N4CCCC4)cc32)cc(OC)c1,.,/,/,/,.,.
COc1ccc(N/C=C(\C=C\C#N)S(=O)(=O)c2ccccc2)cc1,.,?,3.7µM,.,.,.
COc1cccc(C(c2nnnn2C2CCCC2)N2CCN(C/C=C/c3ccccc3)CC2)c1OC (stereo not drawn),.,/,/,-96,.,?
O=C(Nc1ccccc1-c1ccccc1)c1ccc(Cl)c([N+](=O)[O-])c1,.,.,9.2µM,?,16µM,.
